Data from PubChem BioAssay.
The list shows a part of the results. Activity calls are given as the source filed them.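 Rule for the calls, unless noted: active = mean inhibition above a 50% cutoff; inactive = the rest.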

Assays:
[1] = tested on: TLR4-MyD88 interaction (human), BLA complementation; experiment: disruptors of TLR4 binding to MyD88 – cell-based, HeLa CL3-4, BLA complementation, FRET ratio, confirmation (AID 941;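 active = mean inhibition across three repeat runs above about 25% carried over from the earlier screen, limit read from the data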;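 note: plate controls were DMSO only for no effect and clavulanic acid blocking BLA at full dose for full effect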); conditions: CCF4 FRET ratio, at 8.4 µM, stronger effect = higher value
[2] = BLA reporter interference in HeLa cells – cell-based, full-length BLA, CCF4 FRET ratio, artefact control for TLR4-MyD88 binding inhibitor project, confirmation (AID 1237;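 active = mean inhibition over three repeats above about 26% taken from the earlier screen, limit read from the data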;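 note: HeLa cells stably expressing beta-lactamase reporter as counterscreen for TLR4-MyD88 inhibitors; 0% = DMSO and 100% = clavulanic acid full inhibition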); conditions: at 8.4 µM, stronger effect = higher value
[3] = target: Sphingosine 1-phosphate receptor 4 (Homo sapiens) (UniProt O95977); experiment: blockers of human S1P4 signalling – cell-based, confirmation (AID 1524; in the data active = inhibition above about 30%); conditions: S1P4-expressing cell line, antagonist mode, reporter read-out; at 4.98 µM; stronger effect = higher value
[4] = target: Sphingosine 1-phosphate receptor 1 (Homo sapiens) (UniProt P21453); experiment: blockade of human S1P1 receptor – cell-based, counter-screen for S1P4 antagonist project (AID 1564; in the data active = inhibition above about 40%;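 note: receptor stimulated with S1P near its EC80; 0% = agonist stimulated wells and 100% = vehicle only wells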); conditions: cell-based S1P1 antagonist counterscreen, at 4.98 µM, stronger effect = higher value
[5] = target: Protein-arginine deiminase type-4 (Homo sapiens) (UniProt Q9UM07); experiment: protein arginine deiminase 4 blockade, retest – biochemical, fluorescence polarization, confirmation (AID 488796;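 active = mean inhibition across replicates above the hit cutoff set by the earlier primary screen, cut at about 15% in these data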;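 note: inhibitors block active-site labeling by the probe so polarization falls; 0% = PAD4 with probe and DMSO and 100% = probe without PAD4 enzyme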); conditions: recombinant PAD4, RCA probe fluorescence polarization; at 6.36 µM; stronger effect = higher value
[6] = target: Toll-like receptor 9 (Homo sapiens) (UniProt Q9NR96); experiment: disruptors of TLR9 binding to MyD88 – cell-based, CHO, BLA complementation, fluorescence, triplicate, confirmation (AID 540250;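 active = mean inhibition across three repeats above about 21% taken from the earlier screen, limit read from the data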;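 note: blue over green emission ratio reports constitutive TLR9 MyD88 association via BLA complementation; 0% = DMSO vehicle wells and 100% = clavulanate BLA inhibitor wells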); conditions: CCF4 FRET ratio, at 4.98 µM, stronger effect = higher value
[7] = BLA reporter readout interference – cell-based, fluorescence, artefact control for TLR9-MyD88 binding inhibitor project (AID 540251); conditions: CHO-BLA cells, CCF4 FRET ratio, at 4.98 µM, stronger effect = higher value;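 note: counterscreen of TLR9-MyD88 hits on CMV-driven BLA in CHO-K1 cells; 0% = DMSO alone and 100% = clavulanate blocking BLA; higher means less blue over green ratio so more BLA blockade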
[8] = CHO cell viability loss – luminescence, single concentration, cytotoxicity control for TLR9-MyD88 binding inhibitor project (AID 588336; in the data active = inhibition above about 11%); conditions: TLR9-MyD88 CHO cells cytotoxicity, at 4.98 µM, stronger effect = higher value
[9] = target: Receptor-interacting serine/threonine-protein kinase 2 (Homo sapiens) (UniProt O43353); experiment: inhibitors of RIPK2 association with NOD2 – fluorescence, CHO cells, BLA complementation, triplicate, confirmation (AID 624370;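 active = mean inhibition across replicates above a set limit taken from the earlier primary screen, cut at about 21% in these data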;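 note: 0% = DMSO-only wells and the high end = clavulanate BLA-blocked wells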); conditions: CCF4 FRET, at 4.98 µM, stronger effect = higher value
[10] = BLA reporter readout interference – cell-based, CHO-K1 CMV-bla, CCF4 FRET, fluorescence, artefact control for NOD2-RIPK2 interaction inhibitor project, confirmation (AID 624371;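 active = mean inhibition above the low-control mean inhibition plus three low-control SD, cut at about 11% in these data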;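 note: 0% = DMSO only wells and 100% = clavulanate high control wells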); conditions: CCF4 FRET ratio, counterscreen, at 4.98 µM, stronger effect = higher value
[11] = target: Photoreceptor-specific nuclear receptor (Homo sapiens) (UniProt Q9Y5X4); experiment: retest of NR2E3-NCOR disrupting agonists – cell-based, luminescence, CHO-S two-hybrid, confirmation (AID 624378;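 active = average inhibition above a cutoff equal to the mean inhibition of all tested compounds plus one SD, cut at about 70% in these data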;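 note: 0% = DMSO in NR2E3 cells and 100% = DMSO in cells lacking NR2E3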); conditions: CHO-S mammalian two-hybrid NR2E3-NCOR, luciferase luminescence; at 3.98 µM; stronger effect = higher value
[12] = nonselective effects on VP16 transactivation – cell-based, luminescence, CHO-S, high throughput, counter-screen for NR2E3 agonist project, confirmation (AID 624379;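 active = mean inhibition above a cutoff equal to the average over all tested compounds plus one standard deviation, cut at about 70% in these data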;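 note: 0% = DMSO with VP16-transfected cells and 100% = DMSO with cells lacking VP16; higher means less reporter light so more repression of VP16 activity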); conditions: CHO-S GAL4-VP16 luciferase reporter, at 3.98 µM, stronger effect = higher value
[13] = StAR promoter reporter inhibitors, counter-screen for LRH-1 inverse agonist project, cell-based, luminescence, high throughput (AID 651611; in the data active = inhibition above about 28%); conditions: StAR promoter luciferase reporter counterscreen, at 3.6 µM, stronger effect = higher value
[14] = target: Nuclear receptor subfamily 5 group A member 2 (Homo sapiens) (UniProt O00482); experiment: NR5A2 activity suppression in reporter cells – cell-based, luminescence, confirmation (AID 651613; in the data active = inhibition above about 42%;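 note: HEK293T cells co-transfected with LRH-1 and StAR promoter luciferase reporter; 0% = vehicle wells and 100% = parental cells lacking receptor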); conditions: cell-based LRH-1 luciferase reporter, inverse agonism; at 3.6 µM; stronger effect = higher value
[15] = target: Steroidogenic factor 1 (Homo sapiens) (UniProt Q13285); experiment: inverse agonism at SF1 nuclear receptor – cell-based, luminescence, high throughput, counter-screen for LRH-1 inverse agonist project (AID 651614; in the data active = inhibition above about 44%;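 note: cells cotransfected with StAR promoter reporter and SF1 expression vector; 0% = vehicle on cells with receptor and 100% = vehicle on cells lacking receptor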); conditions: cell-based SF1 luciferase reporter, at 3.6 µM, stronger effect = higher value
[16] = compounds suppressing VP16-driven luciferase signal – cell-based, luminescence, high throughput, counter-screen for LRH-1 inverse agonist project (AID 651615; in the data active = inhibition above about 33%); conditions: Gal4-VP16 luciferase reporter cells, at 3.6 µM, stronger effect = higher value
[17] = tested on: transactivating tegument protein VP16 (Human herpesvirus 1); experiment: compounds suppressing VP16-driven luciferase signal – cell-based, luminescence, single concentration, counter-screen for SRC2 inhibitor project (AID 652007; in the data active = inhibition above about 36%); conditions: cell-based VP16 transactivation luciferase reporter, at 8.9 µM, stronger effect = higher value
[18] = target: Nuclear receptor coactivator 2 (Homo sapiens) (UniProt Q15596); experiment: inhibition of GAL4-SRC2 driven luciferase expression – cell-based, luminescence, HEK293, triplicate, confirmation (AID 652008;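 active = mean inhibition above 46.5%, the solvent-only control mean plus 3 SD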;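 note: 0% = DMSO-treated cells and 100% = Gossypol at 36 µM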); conditions: HEK293 GAL4-SRC2 luciferase reporter, at 8.9 µM, stronger effect = higher value
[19] = VP16-driven transactivation reporter suppression – cell-based, luminescence, HEK293, counter-screen for COUP-TFII antagonist project (AID 687007; in the data active = inhibition above about 13%); conditions: HEK293 Gal4-VP16 luciferase reporter, at 8.5 µM, stronger effect = higher value
[20] = target: COUP transcription factor 2 (Homo sapiens) (UniProt P24468); experiment: retest of COUP-TFII reporter suppressors – cell-based, luciferase reporter, HEK293, triplicate, confirmation (AID 687008;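 active = mean inhibition over three repeats above a set limit taken from the earlier primary screen, cut at about 38% in these data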;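 note: 100% = cells given the luciferase reporter alone without the COUP-TF2 vector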); conditions: HEK293 NGFI-A luciferase reporter, luminescence; at 8.5 µM; stronger effect = higher value
[21] = target: (Lyso)-N-acylphosphatidylethanolamine lipase (Mus musculus) (UniProt Q8VD66); experiment: mouse ABHD4 hydrolase blockers, triplicate – biochemical, fluorescence polarization, confirmation (AID 720658;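 active = mean inhibition across replicates above the hit cutoff set in the primary screen, cut at about 30% in these data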;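 note: 0% = wild-type ABHD4 with DMSO and 100% = catalytically dead S159A mutant with DMSO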); conditions: purified mABHD4, FP-Rh probe fluorescence polarization; at 8.92 µM; stronger effect = higher value
[22] = tested on: HIV-1 integrase (multimerization); experiment: stimulation of HIV-1 integrase oligomerization – biochemical, TR-FRET, counter-screen for LEDGF/p75 integration inhibitor project (AID 1053131; in the data active = activation above about 8.9%); conditions: TR-FRET HIV-1 integrase multimerization, at 7.7 µM, stronger effect = higher value
[23] = compounds disturbing TR-FRET signal readout – biochemical, HIV-1 IN multimerization, artefact control for LEDGF/p75-dependent integration inhibitor project, confirmation (AID 1053135;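 active = inhibition above the mean over all tested compounds plus 3 SD, which no compound reached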;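 note: 0% = integrase with antibodies and DMSO and 100% = antibodies without integrase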); conditions: TR-FRET optical interference counterscreen, at 7.7 µM, stronger effect = higher value
[24] = tested on: HIV-1 integrase / human LEDGF/p75 complex; experiment: blockers of LEDGF/p75-dependent integrase activity – biochemical, TR-FRET, confirmation (AID 1053136; in the data active = inhibition above about 14%); conditions: TR-FRET LEDGF/p75-dependent HIV-1 integration, at 3.7 µM, stronger effect = higher value
[25] = potentiators of IFN-gamma STAT1 reporter activity – cell-based, HTS, luciferase reporter, confirmation (AID 1262;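 active = activation above a set limit carried over from the earlier primary STAT1 screen, cut at about 140% in these data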;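 note: simple ratio to median IFN-gamma plus DMSO wells so 0% means no light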); conditions: NIH 3T3 STAT1-luciferase reporter, IFN-gamma potentiation, luminescence; at 5.7 µM; stronger effect = higher value; 100% = IFN-gamma EC80 alone, no compound
[26] = enhancement of NF-kB transcriptional signalling – cell-based, HEK293T, luciferase luminescence, TNF-alpha, counter-screen for STAT1 activator project (AID 1306;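 active = activation above the mean of solvent-only control wells plus 3 SD, set per campaign, cut at about 130% in these data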;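 note: TNF-alpha given at a submaximal dose yielding about 80% of full reporter signal; values are well signal over median control so 100% means no change and 0% no light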); conditions: HEK293T NF-kB luciferase reporter, TNF-alpha stimulated, at 5.7 µM, stronger effect = higher value, 100% = TNF-alpha with vehicle only
[27] = target: Signal transducer and activator of transcription 3 (Homo sapiens) (UniProt P40763); experiment: enhancers of IL-6 STAT3 transcription – U3A cells, luciferase, luminescence, counter-screen for STAT1 activator project, confirmation (AID 1316;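 active = activation above the solvent-only control well mean plus 3 SD, set per plate batch, cut at about 110% in these data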;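 note: 0% = no luminescence and 100% = median IL-6 plus DMSO wells; higher means more STAT3 reporter activation so hits are non-selective activators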); conditions: U3A cells STAT3-luciferase reporter, IL-6, luminescence; at 5.7 µM; stronger effect = higher value; 100 = IL-6 alone, no compound effect; cells lack STAT1

Sequence of Receptor-interacting serine/threonine-protein kinase 2 (Homo sapiens) (O43353 whole entry, looked up): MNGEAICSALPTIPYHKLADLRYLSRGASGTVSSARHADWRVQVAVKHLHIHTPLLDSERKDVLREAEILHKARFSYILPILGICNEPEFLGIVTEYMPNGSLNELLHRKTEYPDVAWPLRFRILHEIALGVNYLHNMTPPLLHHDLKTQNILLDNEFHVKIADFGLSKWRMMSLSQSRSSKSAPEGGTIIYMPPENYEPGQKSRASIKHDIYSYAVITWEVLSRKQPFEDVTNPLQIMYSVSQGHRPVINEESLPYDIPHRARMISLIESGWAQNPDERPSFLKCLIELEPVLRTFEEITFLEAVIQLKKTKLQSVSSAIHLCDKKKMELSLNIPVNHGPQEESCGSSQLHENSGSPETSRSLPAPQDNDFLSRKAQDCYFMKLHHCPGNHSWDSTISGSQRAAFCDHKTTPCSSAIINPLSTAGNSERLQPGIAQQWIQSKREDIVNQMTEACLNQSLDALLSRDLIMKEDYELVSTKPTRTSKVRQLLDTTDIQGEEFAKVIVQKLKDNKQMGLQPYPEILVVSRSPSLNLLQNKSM
Sequence of Toll-like receptor 9 (Homo sapiens) (Q9NR96 whole entry, looked up): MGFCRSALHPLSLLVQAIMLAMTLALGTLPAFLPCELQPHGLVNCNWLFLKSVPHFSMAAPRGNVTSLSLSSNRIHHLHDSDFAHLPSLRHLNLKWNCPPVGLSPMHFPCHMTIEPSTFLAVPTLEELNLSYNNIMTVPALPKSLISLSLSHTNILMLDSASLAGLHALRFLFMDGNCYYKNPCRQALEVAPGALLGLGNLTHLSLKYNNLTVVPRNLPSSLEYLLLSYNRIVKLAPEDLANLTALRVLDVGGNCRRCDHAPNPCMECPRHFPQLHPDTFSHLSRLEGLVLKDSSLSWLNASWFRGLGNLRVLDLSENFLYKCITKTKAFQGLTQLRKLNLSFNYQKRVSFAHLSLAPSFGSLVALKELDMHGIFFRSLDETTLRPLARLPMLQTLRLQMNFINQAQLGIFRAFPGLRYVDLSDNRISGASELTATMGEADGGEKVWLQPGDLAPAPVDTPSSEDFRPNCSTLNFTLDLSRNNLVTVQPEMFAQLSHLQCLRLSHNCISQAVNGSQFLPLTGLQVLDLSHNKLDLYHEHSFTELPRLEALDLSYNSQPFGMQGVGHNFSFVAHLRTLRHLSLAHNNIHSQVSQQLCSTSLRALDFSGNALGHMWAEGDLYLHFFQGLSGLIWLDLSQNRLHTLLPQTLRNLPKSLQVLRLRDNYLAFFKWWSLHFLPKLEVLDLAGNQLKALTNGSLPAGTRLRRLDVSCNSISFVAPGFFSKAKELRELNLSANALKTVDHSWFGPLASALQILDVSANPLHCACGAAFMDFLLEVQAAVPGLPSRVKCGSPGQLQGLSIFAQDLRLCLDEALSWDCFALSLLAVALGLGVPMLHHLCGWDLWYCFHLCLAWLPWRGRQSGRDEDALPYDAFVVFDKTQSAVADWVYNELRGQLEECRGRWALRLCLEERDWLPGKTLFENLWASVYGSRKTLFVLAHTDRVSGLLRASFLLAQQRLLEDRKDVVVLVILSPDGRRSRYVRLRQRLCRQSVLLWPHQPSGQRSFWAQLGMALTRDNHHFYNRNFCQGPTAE
Sequence of (Lyso)-N-acylphosphatidylethanolamine lipase (Mus musculus) (Q8VD66 whole entry, looked up): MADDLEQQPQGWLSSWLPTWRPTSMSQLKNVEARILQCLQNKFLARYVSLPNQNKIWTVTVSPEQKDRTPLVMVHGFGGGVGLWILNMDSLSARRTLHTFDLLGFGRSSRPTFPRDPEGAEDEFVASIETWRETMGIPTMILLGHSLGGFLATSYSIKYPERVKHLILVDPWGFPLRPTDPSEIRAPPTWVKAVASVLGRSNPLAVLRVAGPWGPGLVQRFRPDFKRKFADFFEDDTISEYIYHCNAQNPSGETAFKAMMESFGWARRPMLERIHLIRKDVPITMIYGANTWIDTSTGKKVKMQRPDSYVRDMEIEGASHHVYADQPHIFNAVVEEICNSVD
Sequence of Sphingosine 1-phosphate receptor 4 (Homo sapiens) (O95977 whole entry, looked up): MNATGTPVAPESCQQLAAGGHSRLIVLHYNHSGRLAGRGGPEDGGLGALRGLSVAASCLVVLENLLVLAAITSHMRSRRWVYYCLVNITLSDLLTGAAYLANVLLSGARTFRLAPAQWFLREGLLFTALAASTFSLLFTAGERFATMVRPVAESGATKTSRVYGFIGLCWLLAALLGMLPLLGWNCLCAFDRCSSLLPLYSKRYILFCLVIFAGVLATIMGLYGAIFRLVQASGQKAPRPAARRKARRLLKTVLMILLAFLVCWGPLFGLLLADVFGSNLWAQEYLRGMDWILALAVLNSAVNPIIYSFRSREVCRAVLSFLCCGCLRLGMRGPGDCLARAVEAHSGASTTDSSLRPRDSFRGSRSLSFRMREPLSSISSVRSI
Sequence of Nuclear receptor coactivator 2 (Homo sapiens) (Q15596 whole entry, looked up, the tested form may be a part): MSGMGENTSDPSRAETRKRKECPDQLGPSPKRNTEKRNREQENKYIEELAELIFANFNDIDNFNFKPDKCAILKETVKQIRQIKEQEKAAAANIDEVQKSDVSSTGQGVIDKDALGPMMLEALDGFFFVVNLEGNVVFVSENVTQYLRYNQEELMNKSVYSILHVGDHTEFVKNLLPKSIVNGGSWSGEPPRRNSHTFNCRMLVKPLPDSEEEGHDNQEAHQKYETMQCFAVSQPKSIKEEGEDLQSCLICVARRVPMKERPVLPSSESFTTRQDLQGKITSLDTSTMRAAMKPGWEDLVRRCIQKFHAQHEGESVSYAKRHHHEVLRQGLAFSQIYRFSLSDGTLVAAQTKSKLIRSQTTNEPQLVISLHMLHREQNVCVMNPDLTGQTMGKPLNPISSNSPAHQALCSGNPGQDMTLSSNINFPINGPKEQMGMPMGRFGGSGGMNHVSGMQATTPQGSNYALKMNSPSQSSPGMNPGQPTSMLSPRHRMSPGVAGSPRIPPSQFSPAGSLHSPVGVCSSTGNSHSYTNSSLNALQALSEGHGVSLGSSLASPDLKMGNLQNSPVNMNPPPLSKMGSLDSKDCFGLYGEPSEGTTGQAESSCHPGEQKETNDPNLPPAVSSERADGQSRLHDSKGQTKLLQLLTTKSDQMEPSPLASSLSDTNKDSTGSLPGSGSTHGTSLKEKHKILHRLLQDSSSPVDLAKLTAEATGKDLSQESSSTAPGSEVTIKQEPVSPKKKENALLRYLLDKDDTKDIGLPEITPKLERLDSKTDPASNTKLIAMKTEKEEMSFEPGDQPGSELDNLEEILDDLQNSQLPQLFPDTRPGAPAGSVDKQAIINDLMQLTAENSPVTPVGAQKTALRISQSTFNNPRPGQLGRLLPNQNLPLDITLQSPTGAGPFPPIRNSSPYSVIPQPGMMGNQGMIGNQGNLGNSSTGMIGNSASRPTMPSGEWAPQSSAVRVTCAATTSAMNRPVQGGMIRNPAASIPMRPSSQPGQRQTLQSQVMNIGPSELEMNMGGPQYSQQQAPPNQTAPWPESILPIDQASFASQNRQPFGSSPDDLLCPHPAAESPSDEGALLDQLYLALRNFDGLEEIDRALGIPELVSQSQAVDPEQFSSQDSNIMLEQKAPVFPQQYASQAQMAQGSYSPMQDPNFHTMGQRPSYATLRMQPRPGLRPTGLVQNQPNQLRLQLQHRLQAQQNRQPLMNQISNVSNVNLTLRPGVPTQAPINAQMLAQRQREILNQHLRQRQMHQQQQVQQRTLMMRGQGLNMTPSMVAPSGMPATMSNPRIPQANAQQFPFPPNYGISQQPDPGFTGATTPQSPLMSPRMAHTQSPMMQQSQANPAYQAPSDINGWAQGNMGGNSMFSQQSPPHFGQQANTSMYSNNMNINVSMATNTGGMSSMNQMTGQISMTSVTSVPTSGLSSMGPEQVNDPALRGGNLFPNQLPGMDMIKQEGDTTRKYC
Sequence of Sphingosine 1-phosphate receptor 1 (Homo sapiens) (P21453 whole entry, looked up): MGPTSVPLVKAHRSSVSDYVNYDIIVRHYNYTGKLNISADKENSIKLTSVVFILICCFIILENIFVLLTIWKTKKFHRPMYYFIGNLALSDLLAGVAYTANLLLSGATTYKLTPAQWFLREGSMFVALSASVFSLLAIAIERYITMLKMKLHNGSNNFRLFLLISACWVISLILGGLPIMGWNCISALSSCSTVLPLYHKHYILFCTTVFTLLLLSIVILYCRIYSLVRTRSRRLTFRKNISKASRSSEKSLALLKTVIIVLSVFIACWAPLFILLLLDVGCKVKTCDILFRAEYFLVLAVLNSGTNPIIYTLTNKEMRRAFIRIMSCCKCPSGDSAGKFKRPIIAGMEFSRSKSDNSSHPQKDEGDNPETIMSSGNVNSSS
Sequence of Nuclear receptor subfamily 5 group A member 2 (Homo sapiens) (O00482 whole entry, looked up): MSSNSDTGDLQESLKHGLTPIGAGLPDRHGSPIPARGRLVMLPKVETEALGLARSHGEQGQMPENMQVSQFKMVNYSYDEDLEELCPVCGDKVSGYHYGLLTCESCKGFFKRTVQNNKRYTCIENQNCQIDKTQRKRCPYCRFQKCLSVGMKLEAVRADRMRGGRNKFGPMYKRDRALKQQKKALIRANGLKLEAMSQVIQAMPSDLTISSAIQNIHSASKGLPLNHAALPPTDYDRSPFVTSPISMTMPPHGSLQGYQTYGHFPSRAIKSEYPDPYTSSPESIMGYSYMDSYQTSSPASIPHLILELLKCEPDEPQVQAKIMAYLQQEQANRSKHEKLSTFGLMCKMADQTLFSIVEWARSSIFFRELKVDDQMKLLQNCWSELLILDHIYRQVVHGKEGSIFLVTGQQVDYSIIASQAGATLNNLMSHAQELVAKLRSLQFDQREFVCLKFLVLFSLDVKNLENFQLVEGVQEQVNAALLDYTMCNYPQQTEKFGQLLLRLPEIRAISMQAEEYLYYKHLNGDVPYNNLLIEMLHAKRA

O=C(Nc1ccccc1Cl)/C(Cl)=C(\Cl)S(=O)c1ccccc1 (configuration not stated)
inactive: inhibition [1] 11.5% | inhibition [2] 14.5% | inhibition [4] 39.3% | inhibition [5] 14.2% | inhibition [7] 24.5% | inhibition [12] 47.4%
active: inhibition [3] 117% | inhibition [6] 39.3% | inhibition [8] 96.4% | inhibition [9] 78.8% | inhibition [10] 37.3% | inhibition [11] 90.1% | inhibition [13] 57.7% | inhibition [14] 88.7% | inhibition [15] 80.1% | inhibition [16] 80.8% | inhibition [17] 94.7% | inhibition [18] 95.9% | inhibition [19] 78.8% | inhibition [20] 101%

CCN(CC)CCCC(C)n1c2nc(=O)[nH]c(=O)c-2nc2cc(Cl)ccc21 (configuration not stated)
inactive: inhibition [6] 12.3% | inhibition [7] 14.8% | inhibition [8] -0.12% | activation [22] 2.04% | inhibition [23] -7.01%
active: inhibition [9] 38.1% | inhibition [10] 40% | inhibition [21] 44.4% | inhibition [24] 59.8%

Cc1ccc(NC(=O)Nc2ccccc2)c(Br)c1
inactive: activation (% of control) [26] 124% | activation (% of control) [27] 89.8%
active: activation (% of control) [25] 171%
